An excerpt weighted towards active compounds, which were near 2.4% of everything screened.
Wnt bcat act: activators of Wnt/beta-catenin signaling; Wnt/beta-catenin reporter cell assay, activator, plate reader; activation, % at 9.35 µM; 1.2% of 300,000 active; AID 743398; in the data active = activation above about 30%, passing the limit was not always enough;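 note: 0% = neutral control wells and 100% = positive control wells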
NSD2 inh: inhibitors of human histone methyltransferase NSD2. 0.54% of 310,000 active. NSD2 peptide methylation, AlphaScreen, 120 min. inhibition, % at 12.5 µM. O96028. AID 743445
miR122 inh: inhibitors of miR-122 in Huh7 cells; Huh7 miR-122 Renilla luciferase sensor, 48 h; neutral wells = 0, positive control = 100; activation (reporter increase), % at 12.5 µM; 0.3% of 340,000 active; AID 602342;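 active = mean replicate activation score at least 90 and every replicate individually at or above 90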;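 note: higher luciferase means less miR-122 activity so hits act as miR-122 inhibitors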
Dyrk1A ADPGlo: blocks rat Dyrk1A kinase activity; Q63470; ADP-Glo luminescence, NFATc1 peptide; inhibition, % at 12.5 µM; 0.43% of 310,000 active; AID 504441;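 note: plate controls were vehicle with enzyme for no effect and no enzyme for full effect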
MITF TRPM1 HTS: increases MITF-driven TRPM1 promoter luciferase signal. SK-MEL-5 TRPM1-promoter luciferase, 24 h; % of positive control, neutral wells = 0. activation, % at 12.5 µM. 0.75% of 300,000 active. AID 588334;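 active = mean activation of at least 80% with every replicate also reaching 80%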;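 note: 0% = neutral control wells and 100% = parthenolide positive control wells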
GSIS activator: GLuc luminescence reporter in INS-1E cells, primary screen for activators of glucose-dependent secretion of insulin; INS-1E GLuc reporter insulin secretion, 2-3 h; activation, % at 16.6 µM; 0.61% of 370,000 active; AID 743287;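 active = lowest replicate activation of at least 40%, so every replicate reaches that level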;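 note: 0% = median of neutral control wells and 100% = median of IBMX positive control wells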
Dyrk1A artifact: counter-screen for Dyrk1A inhibitors: ADP-Glo luciferase artifacts; shares compounds with Dyrk1A ADPGlo; ADP-Glo luciferase artifact assay, no Dyrk1A, luminescence; AC50, µM (titrated, usually from 12 µM), for the others: at the highest dose activity change, negative = inhibition; 1,300 tested, under 10 active; AID 588348;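 active = fitted half-maximal dose AC50 no more than ten times the top valid tested dose, with luminescence dropping as dose rises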
miR-27b qPCR: selectivity of miR-122 inhibitors: effect on miR-27b in Huh7; relative miR-27b level (unnormalised ratio), ratio at 35 µM; 35 tested, under 10 active; shares compounds with miR122 inh; AID 687039; Huh7 miR-27b levels, qRT-PCR, 48 h;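 active = compounds lowering miR-27b whose fitted half-maximal dose is at most twice their top tested dose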
Alpha artifact: interferes with AlphaScreen signal, flagging NSD2 false positives; AID 1053174; 9.4% of 1,500 active; AlphaScreen artifact counterscreen, preloaded methylated H4 peptide; AC35, µM (series often up to 10 µM), for the others: top-dose activity change, negative = signal loss; shares compounds with NSD2 inh; call rule not given here
Active calls of the source: *; x = no result given; [ ] = remark or other dose. Cut-off read from the data, not from the text of the source, unless noted: active = inhibition above about 50%; inactive = the rest.

SMILES | Wnt bcat act | NSD2 inh | miR122 inh | Dyrk1A ADPGlo | MITF TRPM1 HTS | GSIS activator | Dyrk1A artifact | others
Fc1ccccc1NC(=S)Nc1cccc2cnccc12 | 2.4 | 99.3* | x | 64.9* | 10.2 | -20.4 | 8.9% | Alpha artifact=-3.8%
O=C(Nc1cccc2nsnc12)c1ccc2c(c1)OCO2 | x | -8.5 | 6.1 | 54.0* | 22.4 | x | 1.5%
Cc1ccc(-c2nn[nH]n2)cc1Cl | -0.4 | -1.8 | -2.7 | 53.2* | x | x | 7.6%
CC(C)NC(=O)N(C)C[C@H]1Oc2ccccc2C(=O)N(C)C[C@@H]1C | x | x | x | x | x | 11.1 | x
COc1ccc(C(=O)N2CCN(c3c(C)cccc3C)CC2)cc1OC | -0.9 | x | -9.6 | 58.5* | x | -14.8 | 8.7%
O=c1c(O)cccc2cc(O)c(O)c(O)c12 | -5.1 | 127.5* | -12.3 | 81.9* | -31.6 | 4.4 | 12.3% | Alpha artifact=1.58µM*
Cc1ccc(S(=O)(=O)N2CCCCC2)cc1NC(=O)c1cc2ccccc2o1 | 0.5 | -3.2 | 5.0 | 7.2 | -19.7 | -9.8 | x
c1ccc(-c2csc3nnc(SCc4ccc5c(c4)OCO5)n23)cc1 | 3.1 | x | 8.0 | 57.9* | -4.2 | 29.2 | 6.5%
CC(=O)Nc1nc(C)c(-c2csc(Nc3ccc(O)cc3)n2)s1 | x | x | -16.7 | 76.4* | -46.0 | x | 7.6%
O=C(NCc1ccccc1)c1noc2c1CCCC2 | x | -3.5 | 3.1 | -1.2 | 10.4 | x | x
Nc1c(C(=O)Nc2ccccc2)sc2nc(-c3cccnc3)ccc12 | 8.1 | 1.7 | x | x | x | 17.3 | x
CNC(=O)/C=C/c1cccc(C(F)(F)F)c1 | -1.3 | 3.9 | x | -0.8 | 10.9 | -2.6 | x
C[C@@H]1CCCCO[C@@H](CN(C)S(=O)(=O)c2ccccc2)[C@@H](C)CN([C@H](C)CO)C(=O)c2cc(NC(=O)C3CCCCC3)ccc2O1 | x | x | 3.2[16.7 µM] | x | x | 2.7 | x
O=C1C=CC(O)(c2cc(=O)c3c(O)cc(O)cc3o2)C=C1 | -24.1 | x | x | 50.7* | -80.1 | 14.6 | 7.8%
O=[N+]([O-])c1cc(/C=N/O)ccc1Oc1ccccc1Cl | 16.6 | 5.5 | x | 60.8* | 72.1 | 10.5 | 8.6%
CCOC(=O)c1ccc(NC(=O)c2ccco2)cc1 | 21.3 | -0.9 | -9.3 | 11.6 | 75.2 | 0.3 | x
O=C(Nc1ccccn1)c1cccs1 | x | -0.2 | -9.6 | -0.8 | 54.0 | x | x
C[C@@H]1CN([C@H](C)CO)C(=O)c2cc(NC(=O)CCCCCC(=O)Nc3ccccc3N)ccc2O[C@@H]1CN(C)Cc1ccc(C(F)(F)F)cc1 | x | x | x | x | x | -27.9 | x
CC12CCC(C(=O)Nc3nc4ccc(Br)cc4s3)(OC1=O)C2(C)C (centres undefined) | 53.3* | -3.4 | x | 81.8* | 44.1 | -0.8 | 7.2%
COc1ccc(CCNS(=O)(=O)c2cn(C)nc2C)cc1OC | 0.1 | 4.0 | x | -3.6 | -5.3 | 20.6 | x
CCS(=O)(=O)N1Cc2cc(C(=O)N(C)C)nc(-c3cccc(-c4ccc(C#N)cc4)c3)c2[C@@H]1CCO | x | x | x | x | x | -0.3 | x
CCN(CC)c1ccc(C2C3CCCCC3(O)CCN2C(=O)c2cccs2)cc1 (centres undefined) | x | 8.0 | 2.4 | -3.4 | 5.9 | -15.6 | x
Oc1ccc(C2=Nn3c(nnc3-c3ccco3)SC2)cc1O | x | 62.4* | 7.4 | 79.0* | -15.1 | x | 13.8% | Alpha artifact=-23.2%
CCn1c(SCC(N)=O)nnc1C(C)C | -4.1 | 3.2 | -2.0 | 1.0 | 2.2 | 5.9 | x
CCS(=O)(=O)N1CC2(C1)[C@H](c1ccccc1)[C@@H](CO)N2C(=O)C1CC1 | x | x | x | x | x | 3.4 | x
SMILES | Wnt bcat act | NSD2 inh | miR122 inh | Dyrk1A ADPGlo | MITF TRPM1 HTS | GSIS activator | Dyrk1A artifact | others
Cc1cc(Cl)c(Cl)cc1S(=O)(=O)NCCCn1ccnc1 | -1.0 | -1.5 | 132.0* | 1.9 | 3.1 | -5.8 | x | miR-27b qPCR=0.869
Cc1cc(C(=O)Nc2cccc3c2O[C@H](CN(C)CC2CCCCC2)[C@@H](C)CN([C@@H](C)CO)C3=O)n(C)n1 | x | x | 67.3[16.7 µM] | x | x | 5.7 | x
O=C(CCN1CCCCC1)N[C@H]1CC[C@@H](CCNS(=O)(=O)c2ccc(F)cc2)O[C@H]1CO | x | x | x | x | x | 21.1 | x
COc1cc(N2CN=c3s/c(=C\c4ccccn4)c(=O)n3C2)cc(OC)c1OC | x | 2.1 | -6.5 | 53.2* | 8.1 | x | 5.4%
COc1ccc(OCC(=O)Nc2cccc(NC(=O)c3ccco3)c2)cc1 | x | -1.6 | -5.6 | -23.6 | -3.7 | 0.2 | x
O=C1c2c(O)ccc(O)c2C(=O)c2c(NCCNCCO)ccc(NCCNCCO)c21 | -24.1 | 92.0* | 3.1 | 52.4* | -85.1 | -0.5 | 2.8% | Alpha artifact=2.03µM*
CCCC(=O)Nc1ccc2c(c1)C(=O)N(C)[C@H]1CC[C@@H](CC(=O)Nc3ccccc3)O[C@@H]1CO2 | x | x | -3.0[16.7 µM] | x | x | -4.1 | x
O=C(c1ccc(Cl)c(Cl)c1)N1CCC(=O)N(C(COCc2cccc(C(F)(F)F)c2)Cc2ccccc2)CC1 (centres undefined) | -4.6 | x | x | 53.1* | 1.4 | -15.5 | 6.2%
COc1cc(C)c(C(C)C)cc1S(=O)(=O)n1cnc(C)c1 | 3.5 | x | 152.2* | 3.2 | -3.4 | 1.8 | x | miR-27b qPCR=0.91
O=C1CC(c2ccc(S(=O)(=O)NC3CC3)cc2)CN1 (centres undefined) | 15.7 | x | x | 58.3* | 6.9 | -0.7 | 9.9%
C/C(=C/c1oc2ccc(O)cc2c1[N+](=O)[O-])N(C)C | 1.0 | 7.6 | -5.0 | 51.9* | 19.2 | x | 6.9%
COc1ccc(NC(=O)N(C)C[C@H]2Oc3ccc(NC(=O)CCN4CCOCC4)cc3C(=O)N([C@H](C)CO)C[C@@H]2C)cc1 | 0.0 | x | 1.3[16.7 µM] | 55.5* | 1.6 | 22.0 | 9.1%
NNc1nc(-c2ccccc2Cl)nc2ccccc12 | 4.1 | -1.8 | 4.8 | 46.6 | -8.1 | x | x
COc1ccc(OC)c(S(=O)(=O)NC2CC2)c1 | -10.1 | -0.1 | 7.2 | -5.9 | -0.5 | -2.9 | x
CCC(=O)Nc1nc2ccccc2n1Cc1ccc(C)cc1 | x | -0.7 | 3.6 | -5.6 | -15.6 | -17.3 | x
O=C(OCC(=O)N1CCCC1)c1c(Cl)cccc1Cl | -1.6 | -4.6 | 0.3 | -6.3 | 3.3 | 2.4 | x
